In the library only some 8% were active in any assay of this set; here they are far more common.
MCF10A rerep = induces DNA re-replication in MCF 10a normal breast cells; MCF 10A DNA re-replication, Hoechst nuclear intensity, 48 h; Potency, µM (series often up to 46.1 µM), inactives show top-dose activity, positive = re-replication, usual class: activators; actives 2.9% (n = 350,000); AID 624296; further: % of control where 0% means no effect; nearly all actives have a fitted effect of over 50% in size
KB-3-1 tox = KB-3-1 parental cell cytotoxicity | Potency, µM (doses to about 46.1 µM), usual class: cytotoxic | KB-3-1 viability, CellTiter-Glo ATP luminescence, 72 h | AID 1347075 | actives 1.4% (n = 400,000); further: on the % scale 0 is the no-effect control and ±100 the full control effect; nearly all actives have a fitted effect of over 60% in size
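Viability of parental KB-3-1 cells, measured by CellTiter-Glo luminescence, followed a 72 h incubation at 37 °C with pinned compounds in phenol-red-free DMEM containing 10% FBS.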
HT1080-NT tox = kills 2HG-producing HT-1080-NT fibrosarcoma cells. HT-1080-NT fibrosarcoma viability, CellTiter-Glo ATP luminescence, 48 h. Potency, µM (top dose mostly 46.1 µM), for inactives: top-dose activity, negative = less viability, most hits filed as cytotoxic. actives 1.6% (n = 360,000);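 further: NT is the 2HG producing partner of a matched IDH1 knockdown line; 0% = DMSO-treated cells and -100% = media-only wells without cells; nearly all actives have a fitted effect of over 55% in size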
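750 cells/well, RPMI + 5% FBS; 2 h settle, compound pin-transfer, 48 h at 37 degrees C. CellTiter-Glo 10 min RT, luminescence. Normalized to DMSO and media-only wells.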
HT1080 IDH1KD tx = toxicity to HT-1080 IDH1 knockdown cells (counter line); HT-1080 IDH1 knockdown viability, ATP luminescence, 48 h; Potency, µM (highest dose often 46.1 µM), for inactives: at the highest dose activity, negative = toxicity, hits mostly cytotoxic; actives 2% (n = 360,000); AID 686971;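 further: 0% = DMSO wells and -100% = cell-free medium wells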
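Knockdown cells (IDH1KD HT-1080) received compounds 2 h after plating at 750 cells/well and were kept 48 h at 37 °C in 5% FBS RPMI. A CellTiter-Glo luminescence read gave % activity for curve fitting.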
KB-V1 cytotox = kills drug-selected multidrug resistant KB-V1 cells; KB-V1 MDR cells viability, CellTiter-Glo, 72 h; Potency, µM (series often up to 46.1 µM), hits mostly cytotoxic; actives 3.4% (n = 400,000); further: on the % scale 0 is the no-effect control and ±100 the full control effect; nearly all actives have a fitted effect of over 60% in size
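In this primary screen, KB-V1 cells overexpressing P-gp are incubated with library compounds (lowest to highest concentration) for 72 h at 37 degrees C before a luminescent ATP viability read.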
SW480 rerep = induces DNA re-replication in SW480 colon adenocarcinoma cells; SW480 DNA re-replication, Hoechst DNA content imaging, 48 h; Potency, µM (series often up to 46.1 µM), without a hit: at the highest dose re-replication activation, hits mostly activators; actives 1.8% (n = 340,000); AID 624297; further: % of control where 0% means no effect; nearly all actives have a fitted effect of over 55% in size
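Image-based DNA-content assay: after two days of treatment, nuclei were labelled with the DNA dye Hoechst and imaged, and hits were compounds raising the count of nuclei showing high fluorescence intensity.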
An asterisk follows results filed as active; [ ] = remark or other dose. The call rests on the fitted dose curve; in most records, active means well fitted curve in the direction sought with a large enough effect; inconclusive means small, poorly fitted or top-dose-only effect, or another doubt; inactive means no such curve, though single readings can be large; an effect the other way counts as inactive or inconclusive. Potency means the concentration at half of the fitted maximal effect.

Results for COC(=O)c1ccc(NC(=O)C(=O)N2CCN(C(=S)Nc3ccc(OC)cc3)CC2)cc1 ?
MCF10A rerep: -2%; KB-3-1 tox: inactive; HT1080-NT tox: -6%; HT1080 IDH1KD tx: -6%; KB-V1 cytotox: 21µM*; SW480 rerep: 16%

How did N=C1S/C(=C\c2ccc(-c3cccc(Cl)c3)o2)C(=O)N1c1nccs1 do in these assays?
MCF10A rerep: inconclusive; KB-3-1 tox: 7.3µM*; HT1080-NT tox: -20%; HT1080 IDH1KD tx: inconclusive; KB-V1 cytotox: inconclusive; SW480 rerep: inconclusive

Results for Clc1cccc[n+]1CCCCCC[n+]1ccccc1Cl ?
KB-3-1 tox: inactive; KB-V1 cytotox: inactive

How did CSc1cccc(NC(=O)/C=C/c2cccc(Cl)c2)c1 do in these assays?
MCF10A rerep: 10%; KB-3-1 tox: inconclusive; HT1080-NT tox: -16%; HT1080 IDH1KD tx: -15%; KB-V1 cytotox: 18µM*; SW480 rerep: -60%

Results for CC(=O)c1cccc(NC(=O)CCc2nc3cccnc3n2Cc2cccs2)c1 ?
KB-3-1 tox: inactive; KB-V1 cytotox: inactive

What do the screens show for `Cc1cnc(NC(=O)C2CC(=O)N(c3cccc(Cl)c3)C2)s1` (stereo not drawn)?
MCF10A rerep: inconclusive; KB-3-1 tox: inconclusive; HT1080-NT tox: -2%; HT1080 IDH1KD tx: 1%; KB-V1 cytotox: 21µM*; SW480 rerep: inconclusive

How did CCCCN(Cc1cc2ccccc2[nH]c1=O)C(=O)c1cccc(Cl)c1 do in these assays?
KB-3-1 tox: inactive; KB-V1 cytotox: inactive

How did CCOCCCNC(=O)c1ccc(NC(=O)N2CCCCc3ccccc32)cc1 do in these assays?
KB-3-1 tox: inactive; KB-V1 cytotox: inactive

Results for CN(c1ccccc1)S(=O)(=O)c1ccc(Cl)nc1 ?
MCF10A rerep: -1%; KB-3-1 tox: inactive; HT1080-NT tox: 5%; HT1080 IDH1KD tx: -4%; KB-V1 cytotox: inactive; SW480 rerep: 5%

How did COCCOC(=O)N/C=C\c1nc2ccccc2c(=O)[nH]1 do in these assays?
MCF10A rerep: inconclusive; KB-3-1 tox: inconclusive; HT1080-NT tox: inconclusive; HT1080 IDH1KD tx: inconclusive; KB-V1 cytotox: inactive; SW480 rerep: 16µM*

What do the screens show for `CC(C)N1C(=O)S/C(=C\c2ccc(-c3ccc(Cl)c(C(=O)O)c3)o2)C1=O`?
MCF10A rerep: inconclusive; KB-3-1 tox: inactive; HT1080-NT tox: -23%; HT1080 IDH1KD tx: -17%; KB-V1 cytotox: inactive; SW480 rerep: 1%

How did CCCOC(=O)c1ccc(-n2nnnc2SCC(=O)N2CCCCC2)cc1 do in these assays?
MCF10A rerep: -181%[0.0737 µM]; KB-3-1 tox: inactive; HT1080-NT tox: -7%; HT1080 IDH1KD tx: -17%; KB-V1 cytotox: inactive; SW480 rerep: 4%

Results for CCCN(CCC)C(=O)CCSCCC(=O)N(CCC)CCC ?
MCF10A rerep: 1%; KB-3-1 tox: inactive; HT1080-NT tox: 3%; HT1080 IDH1KD tx: 9%; KB-V1 cytotox: 18µM*; SW480 rerep: -1%

How did CCCCCOC(=O)CSc1nc2sc3c(c2c(=O)n1Cc1ccccc1)CC(C)(CC)OC3 (stereo not drawn) do in these assays?
KB-3-1 tox: inactive; KB-V1 cytotox: inactive

How did Cc1ccc(SC(C)C(=O)Nc2ccccc2-c2ccccc2)cc1 (stereo not drawn) do in these assays?
MCF10A rerep: 20%; KB-3-1 tox: inactive; HT1080-NT tox: -1%; HT1080 IDH1KD tx: -7%; KB-V1 cytotox: 21µM*; SW480 rerep: inconclusive

How did COC1=C(c2ccccc2)C(=O)c2ccccc2C1=O do in these assays?
MCF10A rerep: inconclusive; KB-3-1 tox: inactive; HT1080-NT tox: -13%; HT1080 IDH1KD tx: 26µM*; KB-V1 cytotox: inconclusive; SW480 rerep: inconclusive

How did CCc1ccccc1N(C)C(=O)c1cn(CC(C)C)c(=O)c2cc(OC)c(OC)cc12 do in these assays?
KB-3-1 tox: inactive; KB-V1 cytotox: inactive

Results for COc1ccc(C(=O)N2CCN(c3cccc(Cl)c3)CC2)cc1 ?
MCF10A rerep: -1%; KB-3-1 tox: inactive; HT1080-NT tox: -8%; HT1080 IDH1KD tx: 11%; KB-V1 cytotox: 21µM*; SW480 rerep: -1%

Results for COc1ccc(NS(=O)(=O)c2ccc3[nH]c(=O)ccc3c2)cc1OC ?
KB-3-1 tox: inactive; KB-V1 cytotox: inconclusive

What do the screens show for `O=C(NCc1cccc(C(F)(F)F)c1)C1CC(c2ccccc2C(F)(F)F)=NO1` (stereo not drawn)?
MCF10A rerep: 23µM*; KB-3-1 tox: inconclusive; HT1080-NT tox: inconclusive; HT1080 IDH1KD tx: 26µM*; KB-V1 cytotox: inconclusive; SW480 rerep: inconclusive

What do the screens show for `CC(C)(C)CC(C)(C)c1ccc(O)c(-n2nc3ccccc3n2)c1`?
MCF10A rerep: 27µM*; SW480 rerep: 2%

How did Cc1cccc2nc(-c3ccccn3)c(Nc3ccccc3)n12 do in these assays?
KB-3-1 tox: inactive; KB-V1 cytotox: 6.5µM*

Results for COc1cc(C(Nc2ccccn2)c2ccc3ccc(C)nc3c2O)cc(OC)c1O (stereo not drawn) ?
MCF10A rerep: 13µM*; KB-3-1 tox: inconclusive; HT1080-NT tox: -29%; HT1080 IDH1KD tx: 15µM*; KB-V1 cytotox: 16µM*; SW480 rerep: 21µM*

Results for Cc1cc(C(=O)C(C)Sc2cccc[n+]2[O-])c(C)n1-c1ccc(Cl)cc1 (stereo not drawn) ?
MCF10A rerep: 16%; KB-3-1 tox: inconclusive; HT1080-NT tox: inconclusive; HT1080 IDH1KD tx: 23µM*; KB-V1 cytotox: 21µM*; SW480 rerep: -1%

Results for CCc1ccc2oc(-c3cccc(NC(=O)c4ccc(-c5cccc([N+](=O)[O-])c5)o4)c3)nc2c1 ?
KB-3-1 tox: inactive; KB-V1 cytotox: inactive
